Our source for the enrichment ratio values is a collection of fitness landscapes (doi:10.1126/science.1257360).

B1: PhoQ; a variant is named by its letters at X, in order, P23837 (parent)
chain: MKKLLRLFFPLSLRVRFLLATAAVVLVLSLAYGMVALIGYSVSFDKTTFRLLRGESNLFYTLAKWENNKLHVELPENIDKQSPTMTLIYDENGQLLWAQRDVPWLMKMIQPDWLKSNGFHEIEADVNDTSLLLSGDHSIQQQLQEVREDDDDAEMTHSVAVNVYPATSRMPKLTIVVVDTIPVELKSSYMVWSWFIYVLSANLLLVIPLLWVAAWWSLRPIEALAKEVRELEEHNRELLNPATTRELTSLVRNLNRLLKSERERYDKYRTTLTDLTHSLKTPLXXLQXXLRSLRSEKMSVSDAEPVMLEQISRISQQIGYYLHRASMRGGTLLSRELHPVAPLLDNLTSALNKVYQRKGVNISLDISPEISFVGEQNDFVEVMGNVLDNACKYCLEFVEISARQTDEHLYIVVEDDGPGIPLSKREVIFDRGQRVDTLRPGQGVGLAVAREITEQYEGKIVAGESMLGGARMEVIFGRQHSAPKDE

The full ranking holds about 140,000 sequences; the median of “enrichment ratio after two sorts for PhoP signalling” is about 0, and the highest 2% start at about 11. The sample holds the highest values, similar sequences and a random draw of the others, so the mix is not that of the screen.

The variants in the assay derive from B1. As to the kind of experiment: enrichment ratio after two sorts for PhoP signalling (ratio (wild type AVST 3.29)); higher = more functional. The following applies: with PhoP (E. coli).
As to KSYL, the enrichment ratio is at most 0.25.
With QTNY, the enrichment ratio is 17.5.
QEYL: the enrichment ratio stood at 1.39.
As to QTGM, the enrichment ratio worked out at 12.
As for QTPM, the figure is at most 0.25.
For QTGD, the enrichment ratio was at most 0.25.
On to QSYL, for which the enrichment ratio is 13.9.
Next, QTDH: 29.3; DLEK: at most 0.25.
As for IPTS, the figure is at most 0.25.
Consider VIYV, for which the enrichment ratio was at most 0.25.
As for KMFH, the enrichment ratio is at most 0.25.
For the variant KSEQ, the enrichment ratio is at most 0.25.
Take TVLM: the enrichment ratio was determined as 0.847.
Next, KYWW: at most 0.25.
In the case of KESK, the enrichment ratio is at most 0.25.
As for KVEK, the enrichment ratio is at most 0.25.
Next, KTHS: 0.436.
Take VEPK: the enrichment ratio is at most 0.25.
Regarding QTRL, the enrichment ratio was at most 0.25.
Turning to QGYL, the enrichment ratio was determined as 9.62.
On to QTWL, for which the enrichment ratio turned out to be 21.9.
In the case of FDYL, the enrichment ratio is at most 0.25.
Turning to QTYI, the enrichment ratio was found to be 12.9.
In the case of QTPA, the enrichment ratio was at most 0.25.
Take QGWL: the enrichment ratio came to 2.29.
In the case of QTYL, the enrichment ratio came to 12.8.
As to QTHF, the enrichment ratio was found to be 3.14.
Next, PSTY: at most 0.25.
DPTW: the enrichment ratio is at most 0.25.
For RMLN, the enrichment ratio was at most 0.25.
As to HIRM, the enrichment ratio is at most 0.25.
On to SLCT, for which the enrichment ratio came out at 19.2.
Next, SRCT: at most 0.25.
Take KYCT: the enrichment ratio is at most 0.25.
Next, WLCT: at most 0.25; SACT: 14; PLCT: at most 0.25.
Regarding IACT, the enrichment ratio is at most 0.25.
As to SECT, the enrichment ratio amounted to 24.6.
In the case of TECT, the enrichment ratio was 5.22.
Consider HEHS, for which the enrichment ratio is at most 0.25.
As for NPLN, the figure is at most 0.25; as for KDNG, at most 0.25; as for TGQY, 5.59.
For the variant SYEM, the enrichment ratio was at most 0.25.
As to LFDK, the enrichment ratio is at most 0.25.
Turning to LFMM, the enrichment ratio was at most 0.25.
As for YGQR, the figure is at most 0.25; as for GEYT, 0.289.
As for GNTT, the figure is 2.98; as for GEAA, 11.4.
In the case of GEAY, the enrichment ratio was 23.4.
Consider GEGD, for which the enrichment ratio was at most 0.25.
Take GEAT: the enrichment ratio was 14.1.
For GENY, the enrichment ratio is at most 0.25.
For GEAS, the enrichment ratio is 9.56.
GELT: the enrichment ratio came out at 11.2.
As for GETT, the enrichment ratio stood at 16.2.
For the variant GEYI, the enrichment ratio was at most 0.25.
Turning to GETA, the enrichment ratio was at most 0.25.
As to MCVP, the enrichment ratio is at most 0.25.
Turning to LYDV, the enrichment ratio was at most 0.25.
With WERP, the enrichment ratio is at most 0.25.
Consider FGLD, for which the enrichment ratio was at most 0.25.
In the case of WHSD, the enrichment ratio was at most 0.25.
As to PARG, the enrichment ratio was at most 0.25.
As for SKNV, the enrichment ratio is at most 0.25.
As for KDFC, the enrichment ratio was at most 0.25.
As for ATCG, the figure is 16.1; as for AICG, 8.42; as for ITCG, at most 0.25.
Consider ATTG, for which the enrichment ratio amounted to 12.
In the case of TTTG, the enrichment ratio worked out at 7.1.
In the case of ATMV, the enrichment ratio stood at 9.43.
For ATPI, the enrichment ratio came to 8.1.
ATMG: the enrichment ratio turned out to be 16.2.
As to ATVG, the enrichment ratio is 6.86.
As for ATIV, the enrichment ratio was determined as 8.37.
Regarding YTTG, the enrichment ratio is at most 0.25.
In the case of ATCV, the enrichment ratio was found to be 15.4.
Take HMVR: the enrichment ratio was at most 0.25.
Next, PPPT: at most 0.25; HYAC: at most 0.25; MRCY: at most 0.25.
For the variant ALEK, the enrichment ratio is at most 0.25.
Turning to QMAV, the enrichment ratio is at most 0.25.
Turning to HMTD, the enrichment ratio was at most 0.25.
Turning to LMTS, the enrichment ratio was found to be 0.708.
Regarding YCYV, the enrichment ratio was at most 0.25.
Consider SCYS, for which the enrichment ratio turned out to be 0.535.
Consider QMGG, for which the enrichment ratio was at most 0.25.
In the case of LLQC, the enrichment ratio is at most 0.25.
Turning to ATMD, the enrichment ratio worked out at 27.9.
As to ATGD, the enrichment ratio was at most 0.25.
As for ATCA, the enrichment ratio was 5.9.
Consider ATPW, for which the enrichment ratio was at most 0.25.
Regarding ATHW, the enrichment ratio is at most 0.25.
Take ATNL: the enrichment ratio was determined as 5.25.
As for ATPL, the figure is 5.31.
Regarding ATMW, the enrichment ratio turned out to be 26.9.
ATCL: the enrichment ratio stood at 18.6.
With ATCI, the enrichment ratio came out at 12.5.
As for ATYD, the figure is at most 0.25; as for ATCK, 3.27.
For the variant WGSP, the enrichment ratio was at most 0.25.
Turning to HYYD, the enrichment ratio is at most 0.25.
Turning to WSIS, the enrichment ratio is at most 0.25.
ITGG: the enrichment ratio was at most 0.25.
As for MSAK, the figure is at most 0.25; as for EGWA, at most 0.25; as for DSML, at most 0.25.
IFTF: the enrichment ratio was at most 0.25.
Take PWYL: the enrichment ratio was at most 0.25.
As to ATCW, the enrichment ratio was found to be 11.3.
As for ADCW, the enrichment ratio was at most 0.25.
For the variant YTCW, the enrichment ratio is at most 0.25.
As for HMKN, the figure is at most 0.25; as for NKTY, at most 0.25.
ANNY: the enrichment ratio came out at 6.43.
Next, ANYI: at most 0.25.
Next, AQYI: at most 0.25.
Take AKAY: the enrichment ratio was found to be 13.6.
As for AQAY, the enrichment ratio was 15.2.
With AIAY, the enrichment ratio is 6.61.
As for ANAY, the figure is 36.4; as for NQAY, at most 0.25.
For AHAY, the enrichment ratio was 1.08.
On to CPSL, for which the enrichment ratio is at most 0.25.
Turning to QEVG, the enrichment ratio was at most 0.25.
For FDGF, the enrichment ratio is at most 0.25.
Turning to HSWS, the enrichment ratio was at most 0.25.
Next, NKSN: at most 0.25.
Next, WFED: at most 0.25.
As for WRFE, the figure is at most 0.25.
Turning to IQAV, the enrichment ratio was at most 0.25.
NVMV: the enrichment ratio is at most 0.25.
In the case of CTCH, the enrichment ratio is at most 0.25.
On to GTCH, for which the enrichment ratio came to 4.08.
For STCH, the enrichment ratio is 12.6.
Regarding YTCH, the enrichment ratio came to 0.285.
Turning to WLCH, the enrichment ratio is at most 0.25.
On to SHMH, for which the enrichment ratio was 3.
As for SLCH, the enrichment ratio was found to be 11.6.
On to KLCH, for which the enrichment ratio is at most 0.25.
Next, THCH: 5.09; ITCH: at most 0.25.
As for SHCH, the figure is 16; as for TTCH, 15.
As for DCLL, the enrichment ratio is at most 0.25.
On to YWMV, for which the enrichment ratio is at most 0.25.
Regarding YISQ, the enrichment ratio came out at 0.456.
As for YEYI, the enrichment ratio was at most 0.25.
